Sampled rows, rich in hits. Any-hit rate of the full collection: about 22%.
Pf growth 48h: inhibits P. falciparum growth in the first generation, 48 h | P. falciparum luciferase growth in erythrocytes, 48 h | Potency, µM (series often up to 28.7 µM), inactives show at the top dose activity change, negative = inhibition, usual class: inhibitors | 310,000 tested, 5.9% active | AID 504832; also: potency is read from the fitted curve at half-maximal effect; % is scaled to controls: 0 for no effect and ±100 for the full control effect
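In quantitative HTS format, infected erythrocytes bearing luciferase-reporter parasites were treated for a single generation at 37 C. Luminescence after adding detection reagent served as the growth measure.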
Pf growth 96h: inhibits malaria parasite growth, 96 h | P. falciparum luciferase reporter growth, 96 h | 320,000 tested, 6.9% active | Potency, µM (top dose mostly 28.7 µM), without a hit: at the top dose activity change, negative = inhibition, most hits filed as inhibitors; also: potency is read from the fitted curve at half-maximal effect; % is scaled to controls: 0 for no effect and ±100 for the full control effect
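Two-generation exposure (96 h) targets delayed-death phenotype. Reporter parasites carrying integrated firefly luciferase, in red cells at 2% hematocrit and 0.05% parasitemia final, kept at 37 C, 5% CO2; luminescence loss indicates inhibition.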
Shiga toxin inh: inhibitors of Shiga toxin in Vero cells; inhibition, % at 38.7 µM; 290,000 tested, 9.2% active; Vero cells, Shiga toxin protein synthesis inhibition reporter; in the data active = inhibition mostly above about 28%, no sharp cut-off; inactive = mostly below about 43%; also: 0% is about no effect
LmPK inhibitor: blocks Leishmania mexicana pyruvate kinase activity; 290,000 tested, 0.37% active; Potency, µM (titrated, usually from 57.5 µM), inactives show at the highest dose activity change, negative = inhibition, most hits filed as inhibitors; purified LmPK, Kinase-Glo ATP luminescence, 1 h; AID 1721; also: potency is read from the fitted curve at half-maximal effect; % is scaled to controls: 0 for no effect and ±100 for the full control effect
Target sequence (Q27686 whole entry, looked up): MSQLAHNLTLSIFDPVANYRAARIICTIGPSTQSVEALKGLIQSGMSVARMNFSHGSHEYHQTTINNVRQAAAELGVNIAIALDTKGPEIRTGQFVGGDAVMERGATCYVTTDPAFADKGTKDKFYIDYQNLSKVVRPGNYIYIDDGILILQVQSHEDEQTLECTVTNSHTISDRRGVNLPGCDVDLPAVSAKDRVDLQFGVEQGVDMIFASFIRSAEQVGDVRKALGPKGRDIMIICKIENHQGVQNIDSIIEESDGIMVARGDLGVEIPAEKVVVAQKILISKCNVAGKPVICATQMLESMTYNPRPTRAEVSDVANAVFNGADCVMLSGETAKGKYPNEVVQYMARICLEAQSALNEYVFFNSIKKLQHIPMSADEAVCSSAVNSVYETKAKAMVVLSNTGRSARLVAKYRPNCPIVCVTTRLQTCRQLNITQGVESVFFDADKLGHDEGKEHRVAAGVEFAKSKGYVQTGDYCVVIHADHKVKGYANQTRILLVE
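0.1 nM LmPK, 0.5 mM PEP, 0.1 mM ADP; 50 mM imidazole pH 7.2, 7 mM MgCl2, 50 mM KCl; 1 h RT. Kinase-Glo luminescence readout, normalized to no-enzyme (full inhibition) and uninhibited wells.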
Cycloheximide cs: counter-screen hit for Shiga toxin inhibitors, cycloheximide. 300,000 tested, 12% active. max response, %. cell reporter, cycloheximide protein synthesis inhibition counterscreen; in the data active = max response mostly above about 13%, no sharp cut-off; inactive = mostly below about 14%; also: read at 38.3 µM for the half of the compounds with a filed dose; 0% is about no effect
* = called active by the depositor; i = inactive; u = inconclusive; x = no result shown. Unless noted, calls follow the shape of the dose curve; as a rule, active = well fitted inhibition curve with a large enough effect; inconclusive = small, poorly fitted or top-dose-only effect, or another doubt; inactive = no such curve, though single readings can be large or run the other way.

SMILES | Pf growth 48h | Pf growth 96h | Shiga toxin inh | LmPK inhibitor | Cycloheximide cs
c1ccc(-c2nc3ccccc3[nH]2)cc1 | 103% | 353% | 47* | u | 31*
Cc1ccsc1/C=N\NC(=O)CCc1c(C)n[nH]c1C | 0% | 83% | -11 | 0% | -2
Oc1ccc(-c2nc(-c3ccc(F)cc3)c(-c3ccncc3)[nH]2)cc1 | u | 13µM* | x | x | x
N=c1n(CCO)c2ccccc2n1CCOc1ccccc1 | -10% | u | -13 | -1% | -3
COc1cccc(CN(C)C(=O)C2CC(=O)N(c3ccc4c(c3)OCCO4)C2)c1 (centres undefined) | u | 0% | x | x | x
COc1ccc2nc(N3C(=O)CNC3=S)sc2c1 | 15% | u | 50 | u | 51*
Cc1ccc(NC(=S)N2CCCC(O)C2)cc1 (centres undefined) | 55% | 73% | 69* | 2% | 20*
Fc1ccc(/C=N/Nc2ncnc3nc[nH]c23)cc1F | u | 9.3µM* | 99* | -27% | 73*
O=C(NC(=C(Cl)Cl)S(=O)(=O)c1ccc(Cl)cc1)c1ccccc1 | -9% | 9% | 90* | 11% | 57*
Cn1ccnc1SCC(=O)c1ccc(O)cc1 | 104% | 61% | 37 | -30% | 26*
N#CC(C(N)=O)=C1CCCCC1 | 20% | -11% | 15 | 1% | 3
COC(=O)c1sc(SC)c(S(=O)(=O)C(C)C)c1N/N=C(\C#N)C(=O)c1ccccc1 | -9% | 0% | -12 | 1% | 1
COc1ccc(C(CNC(=O)Cc2ccccc2)N2CCCCC2)cc1 (centres undefined) | -10% | 2% | 3 | 3% | -2
Fc1ccc(Cn2nnnc2CN2CCC(n3nnc4cc(C(F)(F)F)ccc43)CC2)cc1 | u | u | -8 | 0% | 1
CN(C)C(=O)Oc1ccc(OC(=O)c2ccccc2)cc1 | 10% | 10% | 20* | 13µM* | 39*
CC(=O)c1ccc(-c2ccc(-c3cc(=O)oc4c(C(C)C)ccc(C)c34)cc2)cc1 | x | x | i | x | 14
O=C(Nc1ccc(S(=O)(=O)N2CCCC2)cc1)C1CCN(S(=O)(=O)c2ccc(F)cc2)CC1 | 13µM* | u | x | x | x
Cc1ccc(NC(=O)Nc2ccc3c(c2)CCC3)cc1C | 4% | -6% | 29 | -2% | 18
CN(CCC#N)C(=O)COC(=O)c1cccnc1Nc1ccccc1F | -10% | 25% | 21 | -23% | 16*
Cn1c(=O)oc2cc(S(=O)(=O)Nc3ccc4c(c3)OCO4)ccc21 | u | x | 25 | 3% | 14*
CC1CCCCN1CCCNc1ccc(C(CC(N)=O)NC(=O)Cc2ccc(Cl)cc2)cc1[N+](=O)[O-] (centres undefined) | 38% | 33% | -7 | -6% | 1
Cn1c(=O)n(C)c2cc(/C=C3/SC(=O)N(CC(=O)N4CCOCC4)C3=O)ccc21 | -4% | u | -20 | -7% | -4
Cc1ccc(/C=N/NC(=O)c2ccco2)s1 | 85% | 154% | 71* | -17% | 53*
CCc1nc(SCc2ccc(OCC(C)C)cc2)n[nH]1 | 45% | 10µM* | 58* | 4% | 32*
C[n+]1c(-c2ccccc2)cc(CCCCc2cc(-c3ccccc3)[n+](C)c(-c3ccccc3)c2)cc1-c1ccccc1 | 13µM* | 0.93µM* | -5 | -10% | -3
SMILES | Pf growth 48h | Pf growth 96h | Shiga toxin inh | LmPK inhibitor | Cycloheximide cs
Cc1n[nH]c(C)c1N=Nc1ccc(Br)cc1 | 18% | 30% | 51 | -2% | 27*
CC(=O)NC(NC(C)=O)c1ccc(N(C)C)cc1 | 20% | 7% | 10 | -6% | -2
COc1ccc(NC(=O)CN(C)C(=O)c2cc(CN3C(=O)c4ccccc4C3=O)ccc2OC)cc1 | -8% | -7% | x | x | x
COc1cc(OC)c(NC(=S)NCc2ccc(F)cc2)cc1Cl | -13% | 35% | -3 | -1% | 1
CCOC(=O)C1CCN(Cc2oc(CO)cc(=O)c2O)CC1 | x | u | 33* | -10% | 15
CC(=O)Nc1ccc(S(=O)(=O)Nc2cccc(-c3nc4ccccc4o3)c2)cc1 | x | 14% | 28 | 10% | -2
O=C(Cc1ccc(Cl)cc1)Nc1ccc(N2CCN(C(=O)c3ccco3)CC2)c(Cl)c1 | 12µM* | -10% | 13 | 1% | 9
OC1(C#CCN2CCOCC2)CCCCC1 | 5% | 29% | 22 | 1% | -6
COc1ccc2cnn(-c3ccc(C)cc3)c(=O)c2c1OC | x | 40% | 153* | 6% | 102*
Cc1nc(-c2ccccc2O)n(S(=O)(=O)N(C)C)n1 | 12% | x | 8 | 3% | -1
COc1ccc(C2=Nn3c(nnc3-c3ccccc3)SC2)cc1OC | x | -26% | -22 | 3% | -1
Cc1ccc(Cn2c(=N)c(C(=O)NC3CCCCC3)cc3c(=O)n4ccccc4nc32)cc1 | 4.1µM* | 2.9µM* | -3 | 5% | -2
CC12CC3(C)CC(C)(C1)CC(C(=O)NC(=S)N1CCCC1)(C2)C3 | 6.6µM* | u | 2 | 2% | -5
COC(=O)CNc1c(-c2ccccc2)nc2ccc(Br)cn12 | x | 5% | 50* | -9% | 42*
NC(=O)c1ccc[n+]([C@H]2O[C@@H](COP(=O)([O-])OP(=O)(O)OC[C@H]3O[C@@H](n4cnc5c(N)ncnc54)[C@H](O)[C@@H]3O)[C@H](O)[C@@H]2O)c1 | 0% | 5% | x | x | x
COc1ccc2[nH]c(=O)c(CN(Cc3cccs3)C(=S)Nc3cccc(C)c3)cc2c1 | 15µM* | u | -5 | 4% | -1
O=C(Nn1c(Cc2cccs2)nc2ccccc2c1=O)c1cccs1 | 38% | x | -2 | -3% | -3
COc1ccccc1CC1S/C(=N/N=C/c2ccco2)NC1=O (centres undefined) | -15% | 26% | -2 | 8% | 0
COc1ccc(-c2cn(Cc3ccc(C(=O)NCc4ccc(C)cc4)cc3)c(C(C)N)n2)cc1 (centres undefined) | 12µM* | u | x | x | x
COCCN(C(=O)Cn1nnc2ccccc21)C(C(=O)NC1CCCC1)c1cccc(OC)c1OC (centres undefined) | u | -6% | -8 | 3% | -2
CC1(C)CC(=O)C2=C(C1)c1c(ccc3ccccc13)NC2c1ccc(Br)o1 (centres undefined) | x | u | -7 | 7% | -1
O=C(NCc1ccc(F)cc1)Nc1cccc(Cl)c1 | 64% | 63% | 62* | -2% | 28*
O=C1CCC(=O)N1CCSC(=S)N1CCOCC1 | 26% | 33% | 41* | -1% | 8
COc1ccc(CC(=O)Nc2ccc(-c3csc(C)n3)cc2)cc1 | 15% | x | 35 | 4% | 13
Clc1ccc(-c2cc(CSc3cccc(Cl)c3)on2)cc1 | 84% | 4% | 3 | -2% | -1
CC1CCN(C(=O)CSc2nc3ccccc3[nH]2)CC1 | 115% | 35% | 66* | 2% | 59*
COc1ccc(NC(=S)Nc2ccc3snnc3c2)cc1 | 0% | 18% | 34* | 6% | 24*

High-throughput results as filed in PubChem BioAssay.
